Compound activity from PubChem.
TrxR1 substrate – substrates of rat thioredoxin reductase 1; O89049; purified TrxR1 substrate turnover, NADPH consumption readout; Potency, µM (doses to about 114 µM), without a hit: at the highest dose activity change, negative = substrate turnover; 390,000 compounds, 0.01% hits; also: % is scaled to controls: 0 for no effect and ±100 for the full control effect; nearly all actives have a fitted effect of over 50% in size
Target sequence (O89049 whole entry, looked up): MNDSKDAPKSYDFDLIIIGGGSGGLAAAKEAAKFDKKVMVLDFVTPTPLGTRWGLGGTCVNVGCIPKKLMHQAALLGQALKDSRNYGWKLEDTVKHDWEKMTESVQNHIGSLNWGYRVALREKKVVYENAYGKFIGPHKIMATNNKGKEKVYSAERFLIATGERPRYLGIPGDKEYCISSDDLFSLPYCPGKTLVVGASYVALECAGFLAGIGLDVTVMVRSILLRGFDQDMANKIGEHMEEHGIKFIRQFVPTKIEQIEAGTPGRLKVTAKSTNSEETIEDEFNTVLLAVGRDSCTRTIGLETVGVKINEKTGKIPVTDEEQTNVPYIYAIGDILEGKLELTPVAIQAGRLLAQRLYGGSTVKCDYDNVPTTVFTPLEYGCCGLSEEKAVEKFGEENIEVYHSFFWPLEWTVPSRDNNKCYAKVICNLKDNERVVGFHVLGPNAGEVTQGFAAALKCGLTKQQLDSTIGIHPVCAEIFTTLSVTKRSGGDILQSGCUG
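Rat TrxR1, dispensed at 90 nM, was prereduced with 400 uM NADPH (final) for 5 min at ~22 deg C, then incubated with compound 15 min before 400 uM selenite. A first-read NADPH fluorescence drop versus no-compound background flagged substrates.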
A549 tox – counter-screen for Nrf2 inhibitors: cytotoxicity in A549 cells | A549 ARE-Fluc cells, CellTiter-Fluor viability, 18-24 h | 390,000 compounds, 0.16% hits | AID 504648 | Potency, µM (top dose mostly 46 µM), for inactives: top-dose activity change, negative = cytotoxicity, most hits filed as inhibitors; also: % is scaled to controls: 0 for no effect and ±100 for the full control effect
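Cytotoxicity counterscreen: CellTiter-Fluor fluorescence was measured in A549 ARE_Fluc cells after 18-24 h of compound exposure in a concentration series. The subsequent BugLite luminescent read reports ARE-luciferase activity.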
Nrf2 inh – blocks Nrf2 signaling; A549 ARE-Fluc reporter, luciferase luminescence, 18-24 h; Potency, µM (top dose mostly 46 µM), for inactives: at the highest dose activity change, negative = inhibition, hits mostly inhibitors; 360,000 compounds, 2.1% hits; AID 504444; also: % is scaled to controls: 0 for no effect and ±100 for the full control effect; nearly all actives have a fitted effect of over 60% in size
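Cells were seeded and rested 2 h, then exposed to compounds for 18-24 h. CellTiter-Fluor was read first as a viability measure. BugLite was added 15 min before the final luminescent read of ARE-luciferase activity in A549 cells.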
TrxR1 inh – blocks rat thioredoxin reductase 1 | 390,000 compounds, 1% hits | Potency, µM (titrated, usually from 114 µM), inactives show at the highest dose activity change, negative = inhibition, most hits filed as inhibitors | O89049 | recombinant rTrxR1, NADPH fluorescence consumption, selenite substrate; also: % is scaled to controls: 0 for no effect and ±100 for the full control effect; nearly all actives have a fitted effect of over 65% in size
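Rat TrxR1 (90 nM in the dispensed reagent) was pre-reduced with 400 uM NADPH for 5 min at room temperature, then incubated with compound for 15 min. After 400 uM selenite was added, NADPH fluorescence (Ex 340/Em 450 nm) was followed for 8 min.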
IDH1 R132H inh – inhibitors of human mutant IDH1 R132H; 390,000 compounds, 0.093% hits; AID 602179; O75874; IDH1-R132H enzyme, NADPH consumption, diaphorase/resazurin fluorescence; Potency, µM (highest dose often 76.6 µM), inactives show at the top dose activity change, negative = inhibition, hits mostly inhibitors; also: % is scaled to controls: 0 for no effect and ±100 for the full control effect; nearly all actives have a fitted effect of over 65% in size
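IDH1-R132H (0.5 ug/mL dispensed) in pH 7.5 Tris buffer was preincubated 30 min with compound, then given a substrate mix of 0.016 mM NADPH and 2 mM alpha-KG for 80 min at room temperature; remaining NADPH was read by diaphorase/resazurin fluorescence.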
Mito fusion yeast – inhibitors of mitochondrial division or activators of mitochondrial fusion. 320,000 compounds, 0.23% hits. Potency, µM (series often up to 46.1 µM), for the others: top-dose growth rescue (activation), usual class: activators. AID 485298. S. cerevisiae fusion-defective mutant growth rescue, CellTiterGlo 48 h; also: % of control where 0% means no effect; nearly all actives have a fitted effect of over 45% in size
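Yeast fusion mutant, YPEG (non-fermentable carbon), compound, 48 h at 37C non-permissive; CellTiterGlo added, 10 min RT, luminescence read. Rescued growth = division inhibition.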
Active calls of the source: *; [ ] = another dose, or the depositor's remark. Compounds with a hit are over-represented: about 3.1% of the library has one in this group of screens. Calls follow the shape of the dose curve; as a rule, active = well fitted curve in the direction sought with a large enough effect; inconclusive = small, poorly fitted or top-dose-only effect, or another doubt; inactive = no such curve, though single readings can be large; an effect the other way counts as inactive or inconclusive. Potency is read from the fitted curve at half-maximal effect.

What do the screens show for `Cn1c(=O)c2c(ncn2CC(=O)Nc2cc(S(=O)(=O)N3CCCCC3)ccc2Cl)n(C)c1=O`?
TrxR1 substrate: -4%; A549 tox: -2%; Nrf2 inh: 21µM*; TrxR1 inh: 13%; IDH1 R132H inh: 0%

What do the screens show for `O=C1c2ccccc2C(=O)c2[nH]cnc21`?
TrxR1 substrate: 1%; A549 tox: 0%; Nrf2 inh: -16%; TrxR1 inh: 9%[57.1 µM]; IDH1 R132H inh: 2%; Mito fusion yeast: -47%

How did C=C(Br)COC(c1ccco1)[C@H](Cc1ccccc1)NC(=O)OC(C)(C)C (stereo partly drawn) do in these assays?
TrxR1 substrate: -12%; TrxR1 inh: inconclusive

What do the screens show for `CC(=O)c1ccc(NC(=O)CSc2nnc3ccc(-c4ccc(Br)cc4)nn23)cc1`?
TrxR1 substrate: -2%[57.1 µM]; A549 tox: 2%; TrxR1 inh: 13%[57.1 µM]; IDH1 R132H inh: -13%

How did CC1=C(CO)C(=O)OC([C@@H](C)C2CC[C@H]3C4C[C@H]5O[C@]56[C@@H](O)C=CC(=O)[C@]6(C)C4CC[C@]23C)C1 (stereo partly drawn) do in these assays?
TrxR1 substrate: 3%; A549 tox: -18%; Nrf2 inh: 13µM*; TrxR1 inh: -33%; IDH1 R132H inh: -16%; Mito fusion yeast: -40%

What do the screens show for `O=C(Nc1nc2cc3c(cc2s1)OCCO3)c1cccc(N2C(=O)CCC2=O)c1`?
TrxR1 substrate: -9%[57.1 µM]; A549 tox: 0%; Nrf2 inh: -21%; TrxR1 inh: -3%[57.1 µM]; IDH1 R132H inh: 16%; Mito fusion yeast: -4%

How did COC(=O)c1c(NC(=O)c2c(OC)cccc2OC)sc2c1C(C(=O)OC)CC2 (stereo not drawn) do in these assays?
TrxR1 substrate: 6%; A549 tox: inconclusive; Nrf2 inh: 13µM*; TrxR1 inh: 20%; IDH1 R132H inh: -4%; Mito fusion yeast: 7%

Results for C/C=C1\COC(C(=O)NC)(C(F)(F)F)C=C1C=C1CCCCC1 (stereo not drawn) ?
TrxR1 substrate: 0%; A549 tox: -1%; Nrf2 inh: 9%; TrxR1 inh: 1.4µM*

How did COc1ccc2[nH]c(=O)c(CNc3ccccc3)cc2c1 do in these assays?
TrxR1 substrate: 26%[57.1 µM]; A549 tox: -10%; Nrf2 inh: inconclusive; TrxR1 inh: inconclusive; IDH1 R132H inh: 2%; Mito fusion yeast: 0%

Results for COc1ccc(CN=C(N)N=C(N)N)cc1Cl ?
TrxR1 substrate: -6%[57.1 µM]; A549 tox: -19%; Nrf2 inh: 16µM*; TrxR1 inh: 16%[57.1 µM]; IDH1 R132H inh: 6%; Mito fusion yeast: 1%

How did CCS(=O)(=O)c1ncc(Cl)c(C(=O)Nc2ccc(S(=O)(=O)N3CCC(C)CC3)cc2)n1 do in these assays?
TrxR1 substrate: -1%; A549 tox: inconclusive; Nrf2 inh: inconclusive; TrxR1 inh: 8.9µM*; IDH1 R132H inh: 1%; Mito fusion yeast: -32%

How did Cc1ccc(N2C(=O)[C@@H]3[C@H](C2=O)C2CCCN2[C@@H]3C(=O)c2ccccc2)cc1 (stereo partly drawn) do in these assays?
TrxR1 substrate: 0%[57.1 µM]; A549 tox: 1%; Nrf2 inh: 10%; TrxR1 inh: -25%[57.1 µM]; IDH1 R132H inh: -4%; Mito fusion yeast: -28%

What do the screens show for `Cc1cc(C)cc(OCCSc2nc3ccc(NC(=O)c4ccc5c(c4)OCO5)cc3s2)c1`?
TrxR1 substrate: 10%; A549 tox: 4%; Nrf2 inh: 3%; TrxR1 inh: 22%; IDH1 R132H inh: -2%

How did CC(C)Cn1c(C(C)C)nc([N+](=O)[O-])c1Sc1ccc(Cl)cn1 do in these assays?
TrxR1 substrate: 5%; A549 tox: -3%; Nrf2 inh: -16%; TrxR1 inh: inconclusive; IDH1 R132H inh: 3%; Mito fusion yeast: 12%

How did O=c1c2ccc(Cl)cc2nc(-c2cccc(C(F)(F)F)c2)n1O do in these assays?
TrxR1 substrate: -9%; A549 tox: -28%; Nrf2 inh: 23µM*; TrxR1 inh: -5%; IDH1 R132H inh: -2%; Mito fusion yeast: -5%

Results for Cc1ccc(S(=O)(=O)c2cnc(SCC(=O)Nc3cc(C)cc(C)c3)nc2N)cc1 ?
TrxR1 substrate: -1%; A549 tox: 6%; Nrf2 inh: inconclusive; TrxR1 inh: 31%; IDH1 R132H inh: 0%

Results for CN(C(=O)c1cccc(NC(=O)Cc2ccc([N+](=O)[O-])cc2)c1)C1CCCC1 ?
TrxR1 substrate: -11%; A549 tox: -13%; Nrf2 inh: 23µM*; TrxR1 inh: 0%; IDH1 R132H inh: -6%

How did COCCCN1C(=O)c2[nH]nc(-c3cc(C)cc(C)c3O)c2C1c1ccc(O)c(OC)c1 (stereo not drawn) do in these assays?
TrxR1 substrate: -3%; A549 tox: 10%; Nrf2 inh: 20%; TrxR1 inh: 11%; IDH1 R132H inh: 3%; Mito fusion yeast: 0%

Results for O=C(O)CCc1cccc2ccccc12 ?
TrxR1 substrate: 4%; TrxR1 inh: -33%

What do the screens show for `O=C(CCl)N(c1ccccc1)C1CCCCC1`?
TrxR1 substrate: 14%[57.1 µM]; A549 tox: inconclusive; Nrf2 inh: inconclusive; TrxR1 inh: 3.2µM*; IDH1 R132H inh: 0%; Mito fusion yeast: 2%

Results for O=C(Cn1c(=O)n(Cc2ccco2)c(=O)c2ccccc21)Nc1ccc(Cl)cc1Cl ?
TrxR1 substrate: 0%; A549 tox: -2%; Nrf2 inh: -13%; TrxR1 inh: 16%; IDH1 R132H inh: -3%

Results for CC1CCCN(c2cc(N(C)CCO)c([N+](=O)[O-])c3nonc23)C1 (stereo not drawn) ?
TrxR1 substrate: -13%[57.1 µM]; A549 tox: inconclusive; Nrf2 inh: -32%; TrxR1 inh: -10%[57.1 µM]; IDH1 R132H inh: 8%; Mito fusion yeast: 1%

What do the screens show for `CCCCC(Sc1ccc2nnc(-c3ccccn3)n2n1)C(=O)O` (stereo not drawn)?
TrxR1 substrate: -4%; A549 tox: 2%; Nrf2 inh: 1%; TrxR1 inh: 21%[0.0914 µM]

What do the screens show for `C=CCOc1ccc(C(c2c(O)nc(SC)[nH]c2=O)c2c(O)nc(SC)[nH]c2=O)cc1`?
TrxR1 substrate: 8%; A549 tox: -10%; Nrf2 inh: 9%; TrxR1 inh: 7.9µM*; IDH1 R132H inh: -8%

Results for O=C(C1CCN(S(=O)(=O)N2CCOCC2)CC1)N1CCN(c2ccc(F)cc2)CC1 ?
TrxR1 substrate: -7%; A549 tox: 0%; Nrf2 inh: -26%; TrxR1 inh: 3%; IDH1 R132H inh: -2%; Mito fusion yeast: 35µM*

What do the screens show for `COc1ccc(S(=O)(=O)N2CCN(CCc3ccccc3)CC2)c(OC)c1`?
TrxR1 substrate: 0%; A549 tox: -8%; Nrf2 inh: 16µM*; TrxR1 inh: 13%; IDH1 R132H inh: 4%; Mito fusion yeast: 0%

What do the screens show for `CCCCS/C(=C(/C#N)C(N)=O)c1cc2c([nH]1)CCCC2`?
TrxR1 substrate: -13%; A549 tox: -21%; Nrf2 inh: -11%; TrxR1 inh: 45µM*; IDH1 R132H inh: 1%; Mito fusion yeast: 13µM*
